Screens (PubChem)
In the library only some 2.4% were active in any assay of this set; here they are far more common.
FEN1 inh-1 – inhibitors of human flap endonuclease 1; P39748; Recombinant FEN1 flap cleavage, fluorescence, 15 min; Potency, µM (titrated, usually from 114 µM), hits mostly inhibitors; 390,000 compounds, 0.35% hits; AID 588795; also: nearly all actives have a fitted effect of over 65% in size
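Potency values derive from four-parameter Hill fits of normalized qHTS data. The reaction used 10 nM FEN1 preincubated 15 min at room temperature with compound, then 50 nM DNA substrate, read at 0 and 15 min.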
Pol eta inh-1 – DNA polymerase eta (human) inhibition | AID 588591 | Q9Y253 | 390,000 compounds, 1.2% hits | recombinant Pol eta, fluorescent DNA replication assay | Potency, µM (top dose mostly 114 µM), usual class: inhibitors
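Pol eta at 10 nM preincubated with compounds 15 min at room temperature; reaction started with fluorescent substrate (50 nM final) and read kinetically at 0 and 10 min.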
Pol beta inh – DNA polymerase beta (human) inhibition; Pol beta primer extension/strand displacement, fluorescence kinetic; 340,000 compounds, 1.3% hits; Potency, µM (series often up to 114 µM), most hits filed as inhibitors; P06746
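10 nM enzyme + cpd, 15 min RT; start with substrate 50 nM final; read 0 min and after 10 min RT. Corrected, normalized data; 4-parameter Hill curve fit.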
Pol kappa inh-1 – inhibitors of human DNA polymerase kappa; Q9UBT6; purified Pol kappa, fluorescent DNA synthesis assay, 10 min; Potency, µM (top dose mostly 107 µM), actives largely listed as inhibitors; 400,000 compounds, 0.53% hits; AID 588579
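Here, compound and 10 nM enzyme are combined for 15 min at room temperature; adding 50 nM substrate (final) starts DNA synthesis, tracked by fluorescence at 0 and 10 min against buffer-only wells.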
WRN helicase inh-1 – inhibitors of human WRN helicase; Potency, µM (top dose mostly 114 µM), hits mostly inhibitors; Q14191; 360,000 compounds, 0.46% hits; WRN helicase unwinding, fluorescent forked duplex, kinetic; also: nearly all actives have a fitted effect of over 55% in size
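Kinetic red-fluorescence monitoring (525/598 nm) tracks WRN helicase activity after 100 nM fluorophore-quencher forked duplex and 2 mM ATP are added to 20 nM enzyme pretreated 15 min at room temperature with compound.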
POLI inh – DNA polymerase iota (human) inhibition; 390,000 compounds, 1% hits; Pol iota fluorescent replication assay, 10 min; Q9UNA4; Potency, µM (highest dose often 115 µM), usual class: inhibitors
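Pol iota at 10 nM preincubated 15 min with compounds at room temperature; reaction started with fluorescent substrate, 50 nM final. Fluorescence read kinetically at 0 and 10 min; buffer-only wells as negative control.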
BAZ2B confirm – confirmation of human BAZ2B bromodomain inhibitors | 25 compounds, 100% hits | AlphaScreen BAZ2B / biotin-H3K14Ac peptide displacement | Potency, µM, actives largely listed as inhibitors | shares compounds with Pol kappa inh-1 | AID 588809; calls by dose curve
BAZ2B bead ctr – interferes with AlphaScreen signal in BAZ2B counterscreen | shares compounds with Pol kappa inh-1 | AlphaScreen biotin-His6 peptide bead counterscreen, signal decrease | Potency, µM (series often up to 57.1 µM), actives largely listed as inhibitors | 25 tested, under 10 active | AID 588859;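 active = clear concentration-dependent signal drop in the bead assay lacking the target, so a primary-screen artifact; inconclusive = weak, partial or single-dose response; inactive = no response, so a real primary hit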
PGK validate – TbPGK inhibition, hit validation; shares compounds with Pol kappa inh-1; TbPGK coupled GAPDH assay, Kinase-Glo luminescence; Potency, µM (titrated, usually from 57.5 µM), hits mostly inhibitors; 500 compounds, 79% hits; AID 686980; also: nearly all actives have a fitted effect of over 65% in size
Pol iota confirm – Human Pol iota inhibitor confirmatory assay; Pol iota primer extension, TAMRA/BHQ fluorescence; shares compounds with Pol kappa inh-1; 1,500 compounds, 77% hits; AID 720496; Potency, µM, hits mostly inhibitors
Pol kappa inh-2 – confirmation of human DNA polymerase kappa inhibitors | 920 compounds, 76% hits | purified Pol-kappa, fluorescent strand-displacement substrate | Potency, µM, actives largely listed as inhibitors | shares compounds with Pol eta inh-1
Pol eta inh-2 – Pol eta (human) inhibition, cherry-pick confirmation | Pol eta primer extension, TAMRA/BHQ fluorescence, 10 min | Potency, µM, usual class: inhibitors | shares compounds with Pol eta inh-1 | 2,600 compounds, 64% hits | AID 720502
FEN1 inh-2 – FEN1 inhibition, cherry-pick retest; 880 compounds, 79% hits; shares compounds with FEN1 inh-1; AID 720498; Potency, µM, usual class: inhibitors; FEN1 flap cleavage, TAMRA/BHQ2 fluorogenic DNA substrate; also: nearly all actives have a fitted effect of over 60% in size
WRN helicase inh-2 – confirmation of human WRN helicase inhibitors; shares compounds with WRN helicase inh-1; WRN helicase DNA unwinding, fluorescence kinetic; Potency, µM (top dose mostly 57.1 µM), actives largely listed as inhibitors; 610 compounds, 63% hits; AID 720497; also: nearly all actives have a fitted effect of over 65% in size
TO displacement – DNA binding via thiazole orange displacement | shares compounds with WRN helicase inh-1 | thiazole orange DNA binding displacement, fluorescence | Potency, µM (titrated, usually from 57.1 µM), usual class: inhibitors | 610 compounds, 10% hits | AID 720499;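 also: drop in dye fluorescence marks compound binding to DNA; nearly all actives have a fitted effect of over 60% in size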
BLM helicase inh – counter-screen for WRN helicase inhibitors: human BLM helicase inhibition; shares compounds with WRN helicase inh-1; Recombinant BLM helicase DNA unwinding, red fluorescence; Potency, µM (highest dose often 57.1 µM), usual class: inhibitors; 610 compounds, 60% hits; AID 720503; also: nearly all actives have a fitted effect of over 60% in size
Target sequence (P54132 whole entry, looked up): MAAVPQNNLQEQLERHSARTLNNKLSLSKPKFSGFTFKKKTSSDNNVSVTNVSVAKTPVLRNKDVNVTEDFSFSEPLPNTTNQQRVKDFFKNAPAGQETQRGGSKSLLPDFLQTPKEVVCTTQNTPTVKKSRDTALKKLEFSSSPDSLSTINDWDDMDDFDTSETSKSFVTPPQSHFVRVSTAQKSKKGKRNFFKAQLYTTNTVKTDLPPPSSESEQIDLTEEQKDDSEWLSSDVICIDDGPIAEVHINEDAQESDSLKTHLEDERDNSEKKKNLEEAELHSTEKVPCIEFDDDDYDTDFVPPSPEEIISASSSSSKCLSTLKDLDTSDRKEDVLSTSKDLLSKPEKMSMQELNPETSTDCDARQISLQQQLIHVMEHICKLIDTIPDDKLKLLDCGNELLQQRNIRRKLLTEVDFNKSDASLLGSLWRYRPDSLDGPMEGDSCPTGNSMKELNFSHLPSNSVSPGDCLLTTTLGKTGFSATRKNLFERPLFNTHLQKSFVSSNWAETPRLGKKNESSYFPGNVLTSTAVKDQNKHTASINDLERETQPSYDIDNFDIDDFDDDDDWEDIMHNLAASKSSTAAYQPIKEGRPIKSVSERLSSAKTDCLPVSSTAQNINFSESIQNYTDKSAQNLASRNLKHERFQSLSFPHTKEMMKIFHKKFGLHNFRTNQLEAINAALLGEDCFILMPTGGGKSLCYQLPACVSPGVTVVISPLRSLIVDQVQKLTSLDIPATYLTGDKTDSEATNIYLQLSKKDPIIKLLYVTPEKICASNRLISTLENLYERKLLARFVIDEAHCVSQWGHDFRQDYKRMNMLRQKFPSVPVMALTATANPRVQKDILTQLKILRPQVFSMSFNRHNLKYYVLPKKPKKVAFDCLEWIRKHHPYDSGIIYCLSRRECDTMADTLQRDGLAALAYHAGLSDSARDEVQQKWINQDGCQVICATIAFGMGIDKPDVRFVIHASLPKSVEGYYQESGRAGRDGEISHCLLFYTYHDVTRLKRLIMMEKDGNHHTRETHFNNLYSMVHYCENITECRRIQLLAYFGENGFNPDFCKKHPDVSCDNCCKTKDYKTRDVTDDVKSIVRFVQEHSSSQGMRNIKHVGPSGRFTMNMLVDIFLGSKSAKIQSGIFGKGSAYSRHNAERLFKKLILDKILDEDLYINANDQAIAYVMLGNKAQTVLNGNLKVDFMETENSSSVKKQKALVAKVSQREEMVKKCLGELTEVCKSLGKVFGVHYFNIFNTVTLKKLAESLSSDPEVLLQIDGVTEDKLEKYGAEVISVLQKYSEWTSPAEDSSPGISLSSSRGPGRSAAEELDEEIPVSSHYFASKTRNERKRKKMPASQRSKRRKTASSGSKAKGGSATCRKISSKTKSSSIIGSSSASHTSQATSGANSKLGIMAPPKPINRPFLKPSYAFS
Numbers stand for hits; ! = not active in a repeat; [ ] = another dose, or the depositor's remark. Unless noted, calls follow the shape of the dose curve; as a rule, active = well fitted curve in the direction sought with a large enough effect; inconclusive = small, poorly fitted or top-dose-only effect, or another doubt; inactive = no such curve, though single readings can be large; an effect the other way counts as inactive or inconclusive.

What do the screens show for `CCN1C(=O)C(=C/C=C/c2ccco2)C(=O)N(CC)C1=S`?
FEN1 inh-1: 22.4µM; Pol eta inh-1: 3.55µM; Pol beta inh: 14.1µM; Pol kappa inh-1: inconclusive; WRN helicase inh-1: 28.2µM; POLI inh: inconclusive; PGK validate: 29.1µM; Pol iota confirm: 16.8; Pol kappa inh-2: 7.52; Pol eta inh-2: 7.57; WRN helicase inh-2: 21.5µM; TO displacement: inactive; BLM helicase inh: 19.2µM

What do the screens show for `CC(=O)NCC(N)C(=O)c1ccc(Cl)c(Cl)c1` (centres undefined)?
FEN1 inh-1: inactive; Pol kappa inh-1: inactive; POLI inh: inactive

What do the screens show for `COc1ccc(CN2C(=O)NC(=O)/C(=C\c3ccco3)C2=O)cc1`?
FEN1 inh-1: 28.2µM; Pol eta inh-1: 8.91µM; Pol beta inh: 12.6µM; Pol kappa inh-1: 25.1µM; WRN helicase inh-1: 22.4µM; POLI inh: inconclusive; Pol iota confirm: 26.7; Pol eta inh-2: 26.9; FEN1 inh-2: 75.7; WRN helicase inh-2: 19.2µM; TO displacement: inactive; BLM helicase inh: 8.57µM

How did CN(C)[C@@H]1C(=O)C(C(N)=O)=C(O)[C@@]2(O)C(=O)C3=C(O)c4c(O)cccc4[C@@](C)(O)[C@H]3[C@H](O)[C@@H]12 do in these assays?
FEN1 inh-1: 11.2µM!; Pol eta inh-1: 3.98µM; Pol beta inh: 2.82µM; Pol kappa inh-1: 2.82µM; WRN helicase inh-1: 20µM; POLI inh: inconclusive; Pol iota confirm: 9.47; Pol kappa inh-2: 8.44; Pol eta inh-2: 26.9; FEN1 inh-2: 75.7; WRN helicase inh-2: 17.1µM; TO displacement: inconclusive; BLM helicase inh: 13.6µM

Results for O=C1NC(=O)N(Cc2ccc(F)cc2)C(=O)/C1=C\c1ccc([N+](=O)[O-])s1 ?
FEN1 inh-1: 25.1µM; Pol eta inh-1: 28.2µM; Pol beta inh: inconclusive; Pol kappa inh-1: 31.6µM; WRN helicase inh-1: 39.8µM; POLI inh: 14.1µM; Pol iota confirm: 42.3; Pol eta inh-2: 16.9; FEN1 inh-2: 6.75; WRN helicase inh-2: 15.2µM; TO displacement: 27.1µM; BLM helicase inh: 19.2µM

What do the screens show for `CC(C)c1ccc(N2C(=O)NC(=O)/C(=C\C=C\c3ccco3)C2=O)cc1`?
FEN1 inh-1: inconclusive; Pol eta inh-1: 20µM; Pol beta inh: inconclusive; Pol kappa inh-1: 39.8µM; WRN helicase inh-1: inconclusive; POLI inh: 8.91µM; Pol eta inh-2: 75.7

Results for O=[N+]([O-])c1cc(S(=O)(=O)c2ccc(O)c([N+](=O)[O-])c2)ccc1O ?
FEN1 inh-1: inconclusive; Pol eta inh-1: 2.82µM; Pol beta inh: 11.2µM; Pol kappa inh-1: 44.7µM; WRN helicase inh-1: inconclusive; POLI inh: 17.8µM; Pol iota confirm: 59.7; Pol kappa inh-2: 6.7; Pol eta inh-2: 30.1; WRN helicase inh-2: 19.2µM; TO displacement: inactive; BLM helicase inh: inconclusive

What do the screens show for `C[N+](C)(C)CCCl`?
Pol kappa inh-1: inactive

Results for CCN(CC(=O)Nc1c(F)cccc1F)C(=O)/C=C/c1ccc2ccccc2n1 ?
FEN1 inh-1: 50.1µM; Pol eta inh-1: 1.12µM; Pol kappa inh-1: 8.91µM; WRN helicase inh-1: 22.4µM; POLI inh: 4.47µM; BAZ2B confirm: 14.1; BAZ2B bead ctr: inconclusive; Pol iota confirm: 9.47; Pol eta inh-2: 19; FEN1 inh-2: 75.7; WRN helicase inh-2: 19.2µM; TO displacement: inconclusive; BLM helicase inh: 3.83µM

Results for CCOC(=O)C1CCCN(c2ccc([N+](=O)[O-])c3nonc23)C1 (centres undefined) ?
FEN1 inh-1: inconclusive; Pol eta inh-1: 35.5µM; Pol beta inh: 14.1µM; Pol kappa inh-1: 25.1µM; WRN helicase inh-1: inconclusive; POLI inh: 56.2µM; Pol iota confirm: 37.7; Pol kappa inh-2: 84.4; Pol eta inh-2: 75.7; FEN1 inh-2: 67.5; WRN helicase inh-2: 24.1µM; TO displacement: inactive; BLM helicase inh: 24.1µM

How did CC(C)N1C(=O)/C(=C/C=C/c2ccco2)C(=O)N(Cc2ccco2)C1=O do in these assays?
FEN1 inh-1: 56.2µM; Pol eta inh-1: 2.51µM; Pol beta inh: 22.4µM; Pol kappa inh-1: 22.4µM; WRN helicase inh-1: 35.5µM; POLI inh: inconclusive; Pol iota confirm: 18.9; Pol eta inh-2: 9.53; WRN helicase inh-2: 17.1µM; TO displacement: inactive; BLM helicase inh: 8.57µM

Results for OC[C@H]1O[C@@H](n2cnc3cc(Cl)c(Cl)cc32)[C@H](O)[C@H]1O ?
Pol kappa inh-1: inactive

How did CN[C@@H]1C[C@H](c2ccc(Cl)c(Cl)c2)c2ccccc21 do in these assays?
Pol kappa inh-1: inactive[19.4 µM]

Results for Cc1cc2c(cc1C)-n1c(-c3ccccc3)c3c(=O)n(C)c(=O)n(C)c3c1C(c1ccco1)N2 (centres undefined) ?
FEN1 inh-1: inactive; Pol eta inh-1: inactive; Pol beta inh: inconclusive; Pol kappa inh-1: inactive; POLI inh: inactive
